Out of some 310,000 compounds screened, about 14,000 (4.5%) showed an effect of 50% or more. Effects have a minus sign here. This is one part of a sample in which strong results are shown more often than they occur.

Here are results for 43 molecules from paper PMC4336329 (PLoS ONE, 2015).
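Note: peak tail current of the secondary pulse compared with the same well before compound.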

The target in this test is human ether-à-go-go-related gene (hERG) potassium channel (human, UniProt Q12809). The experiment in a line: primary screen, population patch clamp on CHO cells stably expressing hERG; higher = less effect of the substance.
Sequence of human ether-à-go-go-related gene (hERG) potassium channel (Q12809 whole entry, looked up): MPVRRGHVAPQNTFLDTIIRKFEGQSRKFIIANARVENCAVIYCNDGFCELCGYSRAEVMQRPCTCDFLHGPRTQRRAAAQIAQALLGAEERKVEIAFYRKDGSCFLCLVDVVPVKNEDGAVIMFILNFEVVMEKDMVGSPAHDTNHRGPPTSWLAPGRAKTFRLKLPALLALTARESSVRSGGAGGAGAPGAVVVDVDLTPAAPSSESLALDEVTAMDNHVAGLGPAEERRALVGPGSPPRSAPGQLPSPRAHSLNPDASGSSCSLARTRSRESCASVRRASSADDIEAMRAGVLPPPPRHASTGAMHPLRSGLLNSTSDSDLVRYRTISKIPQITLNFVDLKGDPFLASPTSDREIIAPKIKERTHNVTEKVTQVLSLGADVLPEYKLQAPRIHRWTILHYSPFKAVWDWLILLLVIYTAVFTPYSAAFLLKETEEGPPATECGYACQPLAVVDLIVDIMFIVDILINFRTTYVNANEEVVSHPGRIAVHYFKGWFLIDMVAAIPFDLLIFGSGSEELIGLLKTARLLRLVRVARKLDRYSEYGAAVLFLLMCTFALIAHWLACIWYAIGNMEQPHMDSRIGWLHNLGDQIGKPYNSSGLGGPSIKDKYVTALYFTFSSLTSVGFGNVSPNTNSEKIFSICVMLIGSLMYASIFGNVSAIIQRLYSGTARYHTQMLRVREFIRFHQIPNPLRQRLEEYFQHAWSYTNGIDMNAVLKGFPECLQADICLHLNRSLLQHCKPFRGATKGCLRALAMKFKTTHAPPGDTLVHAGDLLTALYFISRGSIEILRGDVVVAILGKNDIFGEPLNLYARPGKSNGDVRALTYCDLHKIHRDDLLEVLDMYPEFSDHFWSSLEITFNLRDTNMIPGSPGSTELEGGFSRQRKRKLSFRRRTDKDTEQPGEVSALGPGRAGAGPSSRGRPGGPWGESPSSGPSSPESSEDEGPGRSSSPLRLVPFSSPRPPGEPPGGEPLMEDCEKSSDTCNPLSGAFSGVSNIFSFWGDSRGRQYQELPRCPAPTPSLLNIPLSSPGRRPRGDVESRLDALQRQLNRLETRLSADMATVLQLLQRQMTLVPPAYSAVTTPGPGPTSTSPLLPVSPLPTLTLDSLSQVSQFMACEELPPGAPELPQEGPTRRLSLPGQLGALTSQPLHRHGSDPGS
Take `NC(=O)C1CCN(c2oc(/C=C/c3ccc(F)cc3)nc2S(=O)(=O)c2ccccc2)CC1`: the “hERG current change (%, negative = inhibition) at 10uM” value is 5.52%.
For `O=C(NCc1ccccc1)C1=C[C@@H](c2ccc(Br)cc2)C[C@@H](OCCCCO)O1` the value was -36.8%; for `CC(/C=C/c1ccccc1)=N/NC(=O)c1cnccn1`, 2.83%; for `Cn1c(=O)c(=O)n(C)c2cc(S(=O)(=O)N3CCN(Cc4ccccc4)CC3)ccc21`, -63.4%.
As for `CN1CCC(OC(=O)c2cccc(Cl)c2)CC1.Cl`, the “hERG current change (%, negative = inhibition) at 10uM” value is -8.64%.
To `CCOC(=O)C1CCN(CCC(=O)Nc2ccccc2)CC1` belongs -19.7%; to `CCN(CC)S(=O)(=O)c1ccc2[nH]c(=O)cc(C(=O)Nc3ccccc3N3CCOCC3)c2c1`, -18.9%.
Turning to `c1cncc(-c2nc(N3CCCCCC3)c3ccccc3n2)c1`, the “hERG current change (%, negative = inhibition) at 10uM” value is -92.9%.
Regarding `Br.N=c1n(CCN2CCCCC2)c2ccccc2n1CC(=O)c1cccs1`, the “hERG current change (%, negative = inhibition) at 10uM” value was -25.2%.
To `O=C1N(Cc2cccc(Cl)c2)C[C@@H]2C[C@@H](c3ccco3)N3CCC[C@@]123` belongs -25.9%; to `CCN1CCN(Cc2ccc(NC(=O)Nc3ccc(OC)cc3)cc2)CC1`, -7.9%.
For `CN(CC(=O)Nc1ccc(C#N)cc1)CC(=O)Nc1ccc(N2CCOCC2)cc1` the value was -56.3%; for `CN1CCN(S(=O)(=O)c2cccc(C(=O)Nc3cc(C(N)=O)cc(C(N)=O)c3)c2)CC1`, 4.71%; for `O=C(NCCCN1CCC(Cc2ccccc2)CC1)C1CCC(=O)N1C1CCCC1` (stereo not shown), 6.52%.
Take `COc1cccc(CCNC(=O)c2ccc(OC)c(OC3CCN(C(C)C)CC3)c2)c1`: the “hERG current change (%, negative = inhibition) at 10uM” value is on record as -57.4%.
To `CCOc1ccc(OCCSc2nc3ccccc3[nH]2)cc1` belongs -0.985%.
For `CN([C@@H](C(=O)OC(C)(C)C)c1ccccc1)S(=O)(=O)c1cccc(S(=O)(=O)N(C)[C@@H](C(=O)OC(C)(C)C)c2ccccc2)c1`, the “hERG current change (%, negative = inhibition) at 10uM” value is listed as 14.3%.
As to `Cc1ccc(NC(=O)N2CCN(C(=O)c3ccco3)CC2)cc1Cl`, the “hERG current change (%, negative = inhibition) at 10uM” value was -2.38%.
For `CN(C)CCn1c(=O)n(-c2cccc(Cl)c2)c(=O)c2c3c(sc21)CCCCC3` the value was -20.7%; for `CC1CCN(CCCNC(=O)c2ccc3c(Cl)c4c(nc3c2)CCCC4)CC1`, -40.9%; for `CN(CC(=O)NC1CCN(Cc2ccccc2)CC1)S(=O)(=O)c1ccc(Br)s1`, -18%.
To `CC(C)CNC(=O)C(=O)NCCCN1CCOCC1` belongs -61.6%; to `C#CCSc1cc(C(F)(F)F)nc(-c2ccccn2)n1`, -62.9%; to `CCOC(=O)N1CCN(C(=O)CSc2nnc(COc3ccccc3)o2)CC1`, -11%.
Take `CCN1CC(CN(C)Cc2nc(-c3ccco3)oc2C)CC1=O` (stereo not shown): the “hERG current change (%, negative = inhibition) at 10uM” value is 10.4%.
In the case of `O=C(c1ccco1)N1CCN(Cc2cc(=O)c(OCc3cccc(Cl)c3)co2)CC1`, the “hERG current change (%, negative = inhibition) at 10uM” value is given as -74.7%.
For `CCCNC(=O)c1ccc2nc(-c3ccccc3)c(-c3ccccc3)nc2c1` the value was 9.38%; for `Cc1ccc(C)c(CSC2=NCCN2C(=O)Cc2ccc([N+](=O)[O-])cc2)c1`, -4.06%; for `O=C(c1cc(-c2ccncc2)nc2ccccc12)N1CCN(c2ccccc2O)CC1`, -64.3%.
For `COc1cccc(NS(=O)(=O)c2cc3c(cc2C)NC(=O)CO3)c1` the value was -38.7%; for `O=C(c1ccccc1F)N1CCCC(C(=O)N2CCc3ccccc3C2)C1` (stereo not shown), -8.64%; for `CC(=O)c1cccc(CN2CCC(CO)(CCOc3ccccc3)CC2)c1`, -41.5%.
For `CC(=O)Nc1ccc(CN2CCC(n3nccc3NC(=O)CCc3ccccc3)CC2)cc1`, the “hERG current change (%, negative = inhibition) at 10uM” value is recorded as -5.87%.
As to `COc1cc(CNCc2ccccn2)ccc1OCc1cccc(Cl)c1.Cl`, the “hERG current change (%, negative = inhibition) at 10uM” value is listed as -54%.
On to `CN(CC(CC(=O)Nc1nncs1)c1ccccc1)S(=O)(=O)c1ccccc1` (stereo not shown), for which the “hERG current change (%, negative = inhibition) at 10uM” value was -14.2%.
With `Cc1ccc(CNCCCSc2nc(C)cc(C)n2)cc1.Cl`, the “hERG current change (%, negative = inhibition) at 10uM” value is listed as -52.3%.
To `CSc1nc(C)cc(C)c1S(=O)(=O)c1ccccc1C` belongs 7.41%; to `O=C(c1ccc2c3c(cccc13)CC2)C1CCCN(Cc2ccncc2)C1` (stereo not shown), -51.5%; to `Cc1cccc(CN2CCc3c([nH]c4ccccc34)C2CC(C)C)n1` (stereo not shown), -3.98%.
With `Cn1c(=O)n(Cc2ccco2)c(=N)c2c3c(sc21)CCCC3`, the “hERG current change (%, negative = inhibition) at 10uM” value was -31.4%.
On to `COCCc1nn2c(=O)cc(COC(=O)c3cc(OC)c(OC)c(OC)c3)nc2s1`, for which the “hERG current change (%, negative = inhibition) at 10uM” value turned out to be -22.6%.
To `O=C(Oc1ccc(/C=N/NC(=O)c2ccccn2)cc1)c1cccc(Br)c1` belongs 11.4%; to `Oc1cccc(C2c3[nH]c4ccccc4c3CCN2Cc2ccc3c(c2)CCO3)c1` (stereo not shown), 9.6%.
